Consider 64 compounds from publication PMC4552634, “A New Set of Chemical Starting Points with Plasmodium falciparum Transmission-Blocking Potential for Antimalarial Drug Discovery” (PLoS ONE, 2015).

Out of some 13,000 compounds screened, about 3,200 (25%) showed an effect of 50% or more. This is one part of the list.

In general, % Inhibition refers to the change of the read-out against control, counted positive when it falls.

This assay deals with P. falciparum stage V gametocytes. More on the design: BacTiter-Glo ATP luminescence viability of purified stage V gametocytes in 384-well plates, per cent inhibition versus DMSO. Particulars: 48 h, 5 µM; inhibitor.
On to `CS(=O)(=O)c1ccc(CNCc2cccc(-c3ccc(-c4nc5ccc(C(F)(F)F)cc5[nH]4)cc3)c2)cc1` [TCMDC-132902], for which the “% Inhibition” value is -71.66%. In the case of `CN(Cc1ccc(C#N)cc1)C1CCN(c2cc(NC(=O)c3cccc(F)c3)ccn2)CC1` [TCMDC-134976], the “% Inhibition” value is given as -19.78%. Turning to `O=C(O)C(F)(F)F.c1ccc2[nH]c(-c3ccc(-c4ccc(CN5CCN(CCN6CCOCC6)CC5)cc4)cc3)nc2c1` [TCMDC-133928], the “% Inhibition” value is listed as -28.02%.

As for `O=C(Cn1c(CCc2cccc(F)c2F)nc(=O)c2ccccc21)N(CCCN1CCCC1)Cc1ccc(-c2ccc(C(F)(F)F)cc2)cc1` [TCMDC-141055], the “% Inhibition” value stood at 113.5%.

Turning to `Cc1cc(-c2cc3nc4c(c(=O)n3[nH]2)CCCC4)c(C)o1` [TCMDC-125325], the “% Inhibition” value was 32.39%. For `C=C[C@H]1CN(CCCCCCC)CC[C@H]1C[C@@H](Cc1ccnc2ccc(OC)cc12)OC(=O)[C@](OC)(c1ccccc1)C(F)(F)F` [TCMDC-139560], the “% Inhibition” value came to 78.38%.

As to `O=C(NCCCCN1CC=C(c2ccc3c(c2OCC2CC2)CCCC3)CC1)c1ccc(-c2ccc(C(F)(F)F)cc2)cc1` [TCMDC-138758], the “% Inhibition” value turned out to be -36.04%. In the case of `CCN(CC)CCNC(=O)c1ccc(NC(=O)c2cc3c(C)nn(-c4ccc(Cl)cc4)c3s2)cc1` [TCMDC-124020], the “% Inhibition” value was 26.74%.

Turning to `N#Cc1cncc(-c2nc3c(N4CCC(Cc5ccccc5)CC4)cccc3n2C2CCNC2)c1` (stereo not shown) [TCMDC-133545], the “% Inhibition” value is listed as 7.232%. Then `CC(C(=O)OCCOCn1cnc2c(=O)[nH]c(N)nc21)N(C)C(=O)OC(C)(C)C` (stereo not shown) [TCMDC-137343], with 21.46%. Then `Cc1cccc2[nH]c(-c3ccc(-c4ccc(NC(=O)CN5CCN(C)CC5)cc4)cc3)nc12` [TCMDC-136975], with 64.7%. The value for `COc1ccc2c(c1)ncn2-c1cc(OCc2ccncc2Br)c(C(N)=O)s1` [TCMDC-138876] was 39.96%; that for `CC(C)CNCc1cccc(-c2ccc(CNC3CCN(Cc4ccccc4)CC3)cc2)c1` [TCMDC-140487] was 103%. As to `COc1ccc(C(=O)c2ccc3[nH]cc(C4=CCN(C)CC4)c3c2)cc1` [TCMDC-137276], the “% Inhibition” value is given as -3.804%. The value for `Cc1cc2c(/C=C/C(=O)NC3CCC(CCN4CCc5ccc(C#N)cc5CC4)CC3)cccc2[nH]1` (stereo not shown) [TCMDC-139674] was -23%; that for `CN(CCN1CCC(c2c[nH]c3ccccc23)CC1)c1ccc(-c2nc3cc(Cl)c(Cl)cc3[nH]2)cc1` [TCMDC-139373] was 50.88%; that for `O=C(Nc1ccc(Cl)c(Cl)c1)Nc1ccc2nccc(N3CCNCC3)c2c1` [TCMDC-139452] was -0.1389%. The value for `CC(C)C(C(=O)Nc1ccc(S(=O)(=O)N(C)C)cc1)c1ccc(Cl)cc1` (stereo not shown) [TCMDC-125113] was 56.45%; that for `Cn1nc(-c2ccc(CN[C@@H]3CCc4ccc(O)cc43)cc2)c2cnc(NCCCN3CCCC3)nc21` [TCMDC-135037] was 45.21%.

Regarding `CNc1ccc(CNCc2cccc(-c3ccc(-c4nc5ccccc5[nH]4)s3)c2)cc1.O=C(O)C(F)(F)F` [TCMDC-132977], the “% Inhibition” value worked out at -37.37%. With `CC(C)C[C@@H](C(=O)N[C@@H](CCCCNC(=O)OCc1ccccc1)C(=O)Nc1nccs1)[C@H](C)N(O)C=O` [TCMDC-137184], the “% Inhibition” value was -15.37%.

With `COc1ccc2c(Nc3ccc(N4CCN(C)CC4)cc3)cc(C)nc2c1` [TCMDC-123914], the “% Inhibition” value stood at 63.09%. In the case of `CCOc1ccccc1CON1C(N)=NC(N)=NC1(C)C` [TCMDC-131583], the “% Inhibition” value came to 17.24%. The value for `CN(C)CCCNCCS(=O)(=O)c1cccc(Nc2ccc(-c3cccc(N(C)C)c3)cn2)c1` [TCMDC-134369] was 11.18%; that for `CCCNCc1ccc(-c2ccc(CN(CCOC)C(=O)CCCOCc3ccccc3)cc2)nc1` [TCMDC-141543] was 33.78%; that for `COc1nc2c(CCN3CC[C@H](NCc4cc(C#N)c5c(c4)CCO5)[C@H](O)C3)ccnc2cc1F` [TCMDC-135969] was -20.52%. As for `O=C(Cc1ccc(NC(=O)c2ccc(O)c(-c3ccc(Cl)c(Cl)c3)c2)cc1)NCCN1CCOCC1` [TCMDC-140853], the “% Inhibition” value is reported as -3.124%. Consider `COc1cc(Cc2cnc(N)nc2N)cc(OCCCCc2ccc([N+](=O)[O-])cc2)c1OC` [TCMDC-137901], for which the “% Inhibition” value was 2.332%. For the compound `COc1cc(NC(=O)c2ccc(-c3ccccc3)cc2)ccc1OCCCN1CCC(c2ccccc2)CC1` [TCMDC-141370], the “% Inhibition” value was -49.11%. Then `Oc1cccc(CNCCCN(Cc2ccccc2)c2ccccc2)c1` [TCMDC-137875], with 12.29%; and `COc1ccc2nc(-c3ccccc3)cc(NN=Cc3ccc([N+](=O)[O-])o3)c2c1` [TCMDC-142040], with -17.37%.

In the case of `CC(CON1C(N)=NC(N)=NC1(C)C)c1ccc(Cl)cc1Cl` (stereo not shown) [TCMDC-131687], the “% Inhibition” value is listed as 1.916%. As to `Cc1ccoc1C(=O)Nc1cccc(-c2cccc(-c3nc4c(C)cccc4[nH]3)c2)c1` [TCMDC-136836], the “% Inhibition” value turned out to be 81.69%.

As for `Cc1cc(NCCC(=O)NCCOc2ccccc2)nc(NCCc2ccc(F)cc2)n1` [TCMDC-134865], the “% Inhibition” value was 48.39%.

For `CC(C)C1C(=O)N(S(C)(=O)=O)C2CCN(C(=O)c3ccc(CN4CCCCC4)c([N+](=O)[O-])c3)C12` (stereo not drawn) [TCMDC-138195], the “% Inhibition” value is reported as 96.13%. Then `CCC[C@@H]([C@@H](Cc1ccc(C)s1)C(=O)N[C@@H](CNC(C)=O)C(=O)Nc1nccs1)N(O)C=O` [TCMDC-138137], with -97.54%; and `CCOc1cc(C(=O)NCC2CCN(CC3CCCCC3)CC2)ccc1-c1nc2ccc(Cl)cc2[nH]1` [TCMDC-140914], with -32.49%. Turning to `O=C(c1cccc(-c2noc(C(F)(F)F)n2)c1)N1CCN(c2ccncc2)CC1` [TCMDC-132423], the “% Inhibition” value is recorded as 9.188%. Then `CN(C)CCOc1cc(NC(=O)Nc2ccc(-c3ccncc3)c3ccccc23)ccc1I` [TCMDC-139118], with 23.38%; and `CSc1nc2cc3c(cc2n1C(=O)c1ccc(C)cc1)OCCO3` [TCMDC-125385], with -23.6%. The value for `O=C(Nc1ccc(-c2cccc(CN3CCC(O)CC3)c2)cc1)c1cccc(Cl)c1` [TCMDC-132665] was -3.105%. `COc1ccc(CCC(C)N2CC(N)C(c3cn(C)c4cnccc34)C2)cc1` (stereo not shown) [TCMDC-124826]: the “% Inhibition” value came to 30.72%. Then `O=C(NCC1CCC1)c1cnc(Nc2cccc(Cl)c2)nc1N1CCC1` [TCMDC-135363], with 5.577%; and `COc1ccc(CNC2Cc3ccccc3C2)cc1-c1ccc(S(=O)(=O)NCCc2ccccn2)s1` [TCMDC-132255], with 98.81%; and `O=C(O)c1ccc2nc(-c3ccc(-c4ccccc4)cc3)n(C3CCN(Cc4ccc(-c5ncc[nH]5)cc4)CC3)c2c1` [TCMDC-134669], with 12.72%. The value for `COc1ccc(-c2cccc(NC(=O)c3cccc(C#N)c3)c2)cc1CN(C)CCO` [TCMDC-132625] was 94.55%; that for `COc1c(O)cc2oc(-c3ccc(O)cc3)cc(=O)c2c1O` [TCMDC-123942] was 46.88%. On to `COc1ccc(Cc2cnc(N)nc2N)cc1OCCCOc1ccccc1` [TCMDC-137364], for which the “% Inhibition” value is given as -5.696%. Take `CSc1ccccc1NC(=S)NC1CCN(CCCCCNC(=O)/C=C/c2ccc(Cl)c(Cl)c2)CC1` [TCMDC-139391]: the “% Inhibition” value amounted to 14.69%. Then `Cc1cc(NC(=O)c2cccs2)ccc1OC1CCN(Cc2ccc(F)cc2)C1` (stereo not drawn) [TCMDC-133754], with 20.26%. In the case of `Oc1cc(-c2nc(C3(CNCc4ccc(Cl)cc4)CCCCC3)[nH]c2-c2ccncc2)ccc1Cl` [TCMDC-141155], the “% Inhibition” value turned out to be -6.27%. As for `CCC(O)c1ccc(Br)cc1NC(=O)c1cccc(Cl)c1` (stereo not shown) [TCMDC-125394], the “% Inhibition” value is recorded as 16.03%.

Regarding `Nc1nc(N)c2c(ccn2Cc2cc3c(cc2Cl)OCO3)n1` [TCMDC-137328], the “% Inhibition” value is -14.37%. Then `CN1CCN(c2ccc3nc(-c4ccc(Cc5cc(Cl)ccc5OCc5ccccc5)o4)[nH]c3c2)CC1` [TCMDC-136708], with -32.6%; and `CC1CCN(C(=O)CSc2nc(-c3ccc(C(C)C)cc3)no2)CC1` [TCMDC-124746], with 17.92%. Then `COc1ccc2ccc(OC)c(CNCCCCCCNCc3c(OC)ccc4ccc(OC)cc34)c2c1` [TCMDC-137796], with 140.1%; and `Cc1cccc(C)c1OC(=O)CSc1nnc(-c2ccccc2O)o1` [TCMDC-125733], with -18.5%; and `COc1cccc(OC2CCN(C(=O)c3cc(C(C)(C)C)nn3Cc3ccccc3)CC2)c1` [TCMDC-134143], with -6.866%. The value for `Clc1ccc(-c2ncc(-c3ccncc3)[nH]2)cc1Cl` [TCMDC-135775] was -31.04%; that for `CCOC(=O)c1ccc(OCc2ccc(-c3ccccc3)cc2)cc1` [TCMDC-131397] was 4.826%. Turning to `Cc1cc(N[C@@H](Cc2ccccc2)C(=O)NCc2cccc(F)c2)nc(NCCc2ccc(F)cc2)n1` [TCMDC-134785], the “% Inhibition” value amounted to 98.48%. The value for `COc1ccc(-n2ccnc2SCC(=O)Nc2cc(Cl)ccc2OC)c(OC)c1` [TCMDC-125135] was -9.787%. Then `CN1CCN(CCCNc2ncc3c(-c4ccc(NC(=O)Nc5cc(C(F)(F)F)ccc5F)c(F)c4)nn(C)c3n2)CC1` [TCMDC-141611], with 81.4%; and `COC1(C)Oc2ccc3cccc([N+](=O)[O-])c3c2C1=O` (stereo not shown) [TCMDC-131378], with -5.605%.
